# “And” between values parts separate entries of the source, which are not always exact repeats. Equal entries are not always repeated. Where two headings read alike, the source gives them in different places.
# What was measured:
# [1] = test system: TAOK2; conditions: concentration: 1 μM, replicates: in singlicate, n = 1
# [2] = test system: TAOK3; conditions: concentration: 1 μM, replicates: in singlicate, n = 1
# [3] = test system: TBK1; conditions: concentration: 1 μM, replicates: in singlicate, n = 1
# [4] = test system: TEC; conditions: concentration: 1 μM, replicates: in singlicate, n = 1
# [5] = test system: TESK1; conditions: concentration: 1 μM, replicates: in singlicate, n = 1
# [6] = test system: TGFBR1; conditions: n = 1
# [7] = test system: TGFBR2; conditions: concentration: 1 μM, replicates: in singlicate, n = 1
# [8] = test system: TIE1; conditions: concentration: 1 μM, replicates: in singlicate; n = 1
# [9] = test system: T1, TIE2; conditions: concentration: 1 μM, replicates: in singlicate; n = 1
# T1 construct: gene TEK
# [10] = test system: TLK1; conditions: concentration: 1 μM, replicates: in singlicate, n = 1
# [11] = concentration: 1 μM, replicates: in singlicate
# 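Note: KINOMEscan kinase panel screen.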
SMILES,%Inh [1] [%],%Inh [2] [%],%Inh [3] [%],%Inh [4] [%],%Inh [5] [%],"%Inh [6, 11] [%]",%Inh [7] [%],%Inh [8] [%],%Inh [9] [%],%Inh [10] [%],%Inh ([6]; 1 µM) [%],%Inh ([1]; 1 µM),%Inh ([2]; 1 µM),%Inh ([3]; 1 µM),%Inh ([4]; 1 µM),%Inh ([5]; 1 µM),"%Inh ([6]; concentration: 1 μM, replicates: in singlicate, 1 µM)",%Inh ([7]; 1 µM),%Inh ([10]; 1 µM)
COc1ccc(COc2cc(-n3cnc4ccccc43)sc2C(N)=O)cc1 [GSK1024304],0,0,0,12,20,0,0,11,0,0,–,–,–,–,–,–,–,–,–
O=C(Nc1n[nH]c2cc(-c3cccc(F)c3)ccc12)C1CC1 [SB-735464],32,8,10,0,17,5,0,0,16,16,–,–,–,–,–,–,–,–,–
c1ccc(-c2cc(-c3c[nH]nc3-c3ccccn3)ccn2)cc1 [GW576604],0,0,5,0,9,–,62,0,0,1,75,–,–,–,–,–,–,–,–
O=c1cc(N2CCOCC2)nc2n(Cc3cccc4ccccc34)ccn12 [GSK2333389],0,0,0,0,0,17,1,11,0,0,–,–,–,–,–,–,–,–,–
COCCNC(=O)c1ccc(-c2cc(C(=O)NC3CC3)cc(F)c2C)cc1 [GW868318],16,32,34,11,26,0,6,17,17,14,–,–,–,–,–,–,–,–,–
C[C@@H](Oc1cc(-n2cnc3ccc(NC(=O)NC(C)(C)C)cc32)sc1C(N)=O)c1ccccc1Cl [GSK346294],2,0,27,20,0,0,4,3,0,21,–,–,–,–,–,–,–,–,–
O=c1cc(N2CCOCC2)nc2n(Cc3cccc(C(F)(F)F)c3)ccn12 [GSK2297543],0,0,24,0,18,0,0,0,0,12,–,–,–,–,–,–,–,–,–
Cl.Nc1ncnc2occ(-c3ccc(NC(=O)Nc4cc(C(F)(F)F)ccc4F)cc3)c12 [SB-707548],22,17,35,4,17,33,0,98.7,99.8,14,–,–,–,–,–,–,–,–,–
Cl.Cl.Cl.Fc1ccc(-c2ncn(C3CCNCC3)c2-c2ccnc(Nc3ccccc3)n2)cc1 [SB-238039],–,–,–,–,–,–,–,0,0,–,–,78% and 0%,91.5% and 57%,36% and 0%,12% and 0%,8% and 0%,61% and 29%,16% and 12%,4% and 19%
c1ccc(-c2n[nH]cc2-c2ccnc3ccccc23)nc1 [GW271431],0,0,12,0,20,–,72,3,0,2,90.1,–,–,–,–,–,–,–,–
O=C1Cc2cc(Nc3nc(NCc4cccc(S(=O)(=O)C(F)(F)F)c4)ncc3C(F)(F)F)ccc2N1,0,0,0,0,0,0,2,0,0,0,–,–,–,–,–,–,–,–,–
Fc1ccc(-c2ncn(CCCN3CCOCC3)c2-c2cccnc2)cc1 [SB-211743],34,0,43,9,5,26,12,9,0,0,–,–,–,–,–,–,–,–,–
CN(C(=O)c1ccc(-c2cc(-c3c[nH]nc3-c3ccccn3)ccn2)cc1)C1CCOCC1 [GW810083],0,0,0,0,1,–,21,0,1,0,77,–,–,–,–,–,–,–,–
Cc1nnc(-c2ccc3occ(-c4ccc(C(C)O)cc4)c3c2)o1 (stereo not shown),8,0,30,0,3,3,69,18,16,0,–,–,–,–,–,–,–,–,–
O=C(NCCNc1ccnc(Nc2ccc(F)cc2)n1)Nc1ccccc1F [GSK1379880],0,0,6,14,0,0,0,0,0,2,–,–,–,–,–,–,–,–,–
Cc1cn2c(=O)cc(N3CCOCC3)nc2n1Cc1cccc(Cl)c1Cl [GSK2334006],0,0,0,12,17,15,0,50,19,17,–,–,–,–,–,–,–,–,–

# Source: article PMC5540273 (PLoS ONE, 2017)
